The molecules below were run on T1, TRKC.
T1 construct: gene NTRK3
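Further: kd values determined as follow-up on hits from a single-replicate KINOMEscan panel screen.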

SMILES	Kd [nM]
COC(=O)c1cccc(NC(=O)NC2CCN(c3ccnc(Nc4ccc(OC)cc4)n3)C2)c1 (centres unmarked) [GSK1379746]	1000
COC(=O)c1cccc(NC(=O)NC2CCN(c3ccnc(Nc4ccc(F)cc4)n3)C2)c1 (centres unmarked) [GSK1379725]	340
CC(=O)c1cccc(NC(=O)NC2CCN(c3ccnc(Nc4ccc(F)cc4)n3)C2)c1 (centres unmarked) [GSK1379710]	94

What follows are molecules tested on T2, VPS34.
T2 construct: gene PIK3C3

SMILES	Kd [nM]
Cc1c(Cn2c3ccccc3n3c(=O)cc(N4CCOCC4)nc23)cccc1C(F)(F)F [GSK2306394]	> 10000
O=C1NC(=O)C(c2ccc(Cl)cc2)=C1Nc1cccc(Cl)c1 [SB-317651]	300
O=c1cc(N2CCOCC2)nc2n(Cc3cccc(Cl)c3Cl)c3ccccc3n12 [GSK2299009]	470
Cc1ccccc1Cn1ccn2c(=O)cc(N3CCOCC3)nc12 [GSK2269905]	180
O=c1cc(N2CCOCC2)nc2n(Cc3ccccc3F)ccn12 [GSK2297428]	68

Source: PMC5540273 (PLoS ONE, 2017)
